{"source": "PubChem BioAssay AID1508600", "about": "(Functional Genomics Laboratory (NCATS/FGL), 2020)", "note": "Screen size: about 53,000 sequences; about 3,700 (7%) were called active. Many of the other results were omitted from the sample, so actives are more common in it than they were. A number with no mark means an inactive call.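 Rule for the calls: active = gene knockdowns whose robust z-score for IL-1 alpha signal is at least 2 or at most -2, so actives lie on both sides; inactive = the rest.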"}
{"test": "Components of the Cytosolic LPS Sensing Pathway: Gene Identification via Genome-wide siRNA Screen;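 note: robust z of the log signal after scaling to non-targeting control siRNA wells of the plate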", "conditions": "RAW264.7 macrophages, IL-1a HTRF, actives lie on both sides, screened at 100 nM (by protocol), cells primed 5 h with Pam3CSK4 first", "outline": "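Knockdown: 100 nM siRNA, 48h, RAW264.7. Stimulation: Pam3CSK4 5 h, then LipidA via TransIT-TKO 24 h. Output: supernatant IL-1a HTRF, negative-control-normalized, log robust z-score; viability by CellTiter-Glo.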"}
{"sequence": "GGCACAGCUUGCUGAAGCUTT against Atp11b", "z-score": -1.76}
{"sequence": "CCUGAUAAGCAAAUACGGCTT against Rep15", "z-score": -0.893}
{"sequence": "GGGAUAAGUACUCUGCUAATT against Sorcs3", "z-score": -0.146}
{"sequence": "GGCUGCUUAGCUUUAAUGGTT against Ccdc177", "z-score": -0.674}
{"sequence": "GGAAAAUCUGGAGUUCUUCTT against Npas1", "z-score": 1.3}
{"sequence": "GGAAACUCCCUGAACCGGATT against Zcrb1", "z-score": "2.26 (active)"}
{"sequence": "CCUAUCAAAUUAAAUGCGCTT against Muc13", "z-score": -0.6}
{"sequence": "GCAACUCUGAGGUUGCUAGTT against Pgam1", "z-score": -0.12}
{"sequence": "GGUAGCGAUGUUUUCUUAUTT against Nt5dc3", "z-score": 1.66}
{"sequence": "GCUGGACCUUCAUGUAAUATT against Pcsk1", "z-score": -0.234}
{"sequence": "AACAUGUCCAACCUAGGCATT against Lefty1", "z-score": -1.44}
{"sequence": "GGUACAUGUAUUGUUUCACTT against Cyp2c38", "z-score": "2.76 (active)"}
{"sequence": "GGACAGUAUAGUGGAGAUCTT against Fgf22", "z-score": 1.66}
{"sequence": "GGUUUUGCCAAGGACGCAGTT against Ngf", "z-score": 0.124}
{"sequence": "CCCAGACAUUACAUGGCCUTT against Cldn6", "z-score": -0.935}
{"sequence": "CCGAUAAUGCUUUCUUUGGTT against Ppp1cc", "z-score": 0.547}
{"sequence": "GGAAUCAGAUACAAAGGAGTT against Sil1", "z-score": 0.265}
{"sequence": "CCGCUUUUGUCAAGUUUUCTT against Asap1", "z-score": "2.65 (active)"}
{"sequence": "GCAGAGACUCCAAAGCUCATT against Chd4", "z-score": "-2 (active)"}
{"sequence": "GCCGUAUUCAUUAAUAAAGTT against Ash1l", "z-score": 0.0753}
{"sequence": "GGCACAGAUGUUUUGAGAATT against Surf4", "z-score": -0.954}
{"sequence": "GCUCAACAGGCUCAACUACTT against Cndp2", "z-score": 0.492}
{"sequence": "GGCUAUACCUUUGACUAUGTT against Csnk1g1", "z-score": 0.0256}
{"sequence": "GGAAGAUCGAGAAUGUUCCTT against Ppih", "z-score": 0.174}
{"sequence": "GCUUUACCUGCUCAGAAGCTT against Olfr520", "z-score": "-2.26 (active)"}
{"sequence": "GCUCUGUUUUUAACCAUCCTT against Ccnt2", "z-score": 0.227}
{"sequence": "GGAGAUAUGGCCAUCACUCTT against Toe1", "z-score": 1.11}
{"sequence": "GGGCUACAGCAUGUAUGAGTT against Zc3h4", "z-score": 0.814}
{"sequence": "GGGAAGAUGUGAUGUCUUUTT against Rab29", "z-score": -0.556}
{"sequence": "GGAAUCUACCACUUGGUUCTT against Chrdl2", "z-score": -0.936}
{"sequence": "GGAUUUUGUUUCAGGUGGATT against Itgb8", "z-score": 1.78}
{"sequence": "GGUCACUGCUAAAGCCUGATT against Stoml3", "z-score": 0.864}
{"sequence": "GGCUGAGGAGAUAACCAUATT against Nemp2", "z-score": -0.701}
{"sequence": "CCAAUUCAAUUAGACUAGATT against 9430015G10Rik", "z-score": 0.89}
{"sequence": "CGGUAUUUCAUCCUGGAUATT against Plekha1", "z-score": 0.403}
{"sequence": "GGAUGUAACUAGUAACUUUTT against Kcnn3", "z-score": 0.108}
{"sequence": "CCUCGAGUCACCAACAUCGTT against Stt3b", "z-score": "-2.46 (active)"}
{"sequence": "GGCUGUUCCAGAGAUUGUGTT against Mela", "z-score": -0.29}
{"sequence": "GCUGCCAUUUCGCCAAUCUTT against Mfap4", "z-score": "-2.65 (active)"}
{"sequence": "GGUGGACGUACUUUUUAACTT against Gata3", "z-score": "2.59 (active)"}
{"sequence": "GGUUCUGGAGAACAGAGUCTT against 4930483J18Rik", "z-score": -0.44}
{"sequence": "GCCCUUACAUAAUAGCUUGTT against Tacr2", "z-score": 1.56}
{"sequence": "GCCGGAUGGCACAUUCGUATT against Cda", "z-score": -0.281}
{"sequence": "GGAAUUCUUUCCAAACUGGTT against Steap1", "z-score": -0.0141}
{"sequence": "GCCUAAGUUCUAGCAAAAUTT against Spata31d1d", "z-score": 0.514}
{"sequence": "GGUCACACCCAUAAACUAATT against B630019K06Rik", "z-score": -0.167}
{"sequence": "GGCUUUCUCCAAGCUAUAUTT against Tdgf1", "z-score": -1.83}
{"sequence": "GGGCAUGUGGAUGACUGAUTT against Gnptg", "z-score": "2.04 (active)"}
{"sequence": "CGAGAAAAACGAUUUACUGTT against Orai2", "z-score": -0.527}
{"sequence": "GGUAGAAACAAAGAAAUAGTT against 9130023H24Rik", "z-score": -0.183}
{"sequence": "CCUUCUACUAAUCAAGAGATT against Sparc", "z-score": -0.578}
{"sequence": "GCCUAUUCGAAUUUGGGAATT against Ogt", "z-score": -0.0977}
{"sequence": "CCUGUUGAGUACUGUGCUGTT against Olfr987", "z-score": -0.437}
{"sequence": "GGUGGAGAUUGUUUGUAAATT against Lratd1", "z-score": 1.56}
{"sequence": "GGGACAUAUUGUUUCCCUUTT against Tmco5b", "z-score": 0.777}
{"sequence": "GUGAAGAAAGCACUGUUGATT against Olfr978", "z-score": 0.387}
{"sequence": "GCAAUGGACUACUGCUGCUTT against Olfr704", "z-score": "-2.26 (active)"}
{"sequence": "CCGCCCGCUCAACACUAAUTT against Zfp36l3", "z-score": "-2.39 (active)"}
{"sequence": "GGGAGGACAUCCAGACAAUTT against Fam13b", "z-score": -0.305}
{"sequence": "CGUGGAAGCUGUGUUAUCUTT against Il34", "z-score": -0.112}
{"sequence": "GGAAGUAGGCAGCAUCAUCTT against Pcbp1", "z-score": 1.13}
{"sequence": "GGCGAUGGAAAGACUGCACTT against Hus1b", "z-score": 0.311}
{"sequence": "GGAAGACAGGCAUAAAAAATT against Slc41a2", "z-score": -1.38}
{"sequence": "GCGAUUCGUCUUCGAGUUCTT against Fam161a", "z-score": 0.483}
{"sequence": "GCUAUCUAGAGCCAAGAGCTT against Bahcc1", "z-score": "2.27 (active)"}
{"sequence": "GGAACUUACAUGAAUUCCATT against Slco1a4", "z-score": -0.229}
{"sequence": "CCACGUGAAGGAGAGAUGATT against Mob2", "z-score": 1.39}
{"sequence": "GCCGUUUUAUGUGGCAGAATT against Slc35d3", "z-score": 0.141}
{"sequence": "GCACCUGACAGAUACUUCCTT against Ints4", "z-score": "-2.1 (active)"}
{"sequence": "GCCUCACUUGAUGAAAUGGTT against Sccpdh", "z-score": "-2.13 (active)"}
{"sequence": "GGUGGAACUCGUCAAUAGCTT against Vat1", "z-score": 0.269}
{"sequence": "CCUUGUUCCCGAAAUACCGTT against Krr1", "z-score": -0.471}
{"sequence": "GGUAACAUCUCCAUCAGCCTT against Nxph3", "z-score": 0.34}
{"sequence": "GGAGAGAGAUGCCCAAAUCTT against Zfp507", "z-score": -0.362}
{"sequence": "GGUUCGCCCUUGGAAAUGGTT against Dmap1", "z-score": -0.258}
{"sequence": "CCGUUCUGGCACAGAACAGTT against A830005F24Rik", "z-score": 1.41}
{"sequence": "GGCUAAAGGAAACUCACCUTT against Duoxa2", "z-score": "-3.33 (active)"}
{"sequence": "CCUAGUCCCUCUGUCUCUUTT against Kctd13", "z-score": -1.79}
{"sequence": "CCAUUAGCAAUGUGCUUCUTT against Unc13a", "z-score": 0.268}
{"sequence": "GCUUGACCCUACACUACAGTT against Olfr1121", "z-score": "2.47 (active)"}
{"sequence": "GGUCUUUCCGGCAGUUCUUTT against Rxrg", "z-score": "-2.27 (active)"}
{"sequence": "GGAAUUCAAUCAGUUUGCUTT against Dysf", "z-score": 1.06}
{"sequence": "GGAAGAGUGCGUUUACCUUTT against Rrp12", "z-score": 0.388}
{"sequence": "GGAACUUCCCUAUAGUGAATT against Hdac3", "z-score": -1.52}
{"sequence": "GGUCAUGUUUCUCUCCCAATT against Veph1", "z-score": "-2.11 (active)"}
{"sequence": "GGUUCUAAAUCAGAAGUGCTT against Tyw5", "z-score": "-2.08 (active)"}
{"sequence": "GGAUACCACUUUAGAACCATT against Fgfr2", "z-score": 0.484}
{"sequence": "GGUUUGGCAGAAGUGCAUGTT against Npff", "z-score": -0.801}
{"sequence": "GGACAGCUCUCUCCAUACATT against Tlr9", "z-score": 0.653}
{"sequence": "GCCAGGUGGAACCAAGUAUTT against Zcchc17", "z-score": -1.67}
{"sequence": "GGCAUCACAGAAGGUUUAUTT against Rock2", "z-score": "4.17 (active)"}
{"sequence": "GGCUGGAGCCUCAAAUAUCTT against Rapsn", "z-score": -0.574}
{"sequence": "GGAAAAACAUGCCAAAAAATT against Mettl15", "z-score": -0.222}
{"sequence": "GGAGACCUCAGCUGAUAUUTT against Tmem109", "z-score": 0.51}
{"sequence": "UUAGCCACUCAUUGUUCCATT against Olfr1303", "z-score": -0.133}
{"sequence": "CCUUAAAACAGAUCCACUUTT against Nell2", "z-score": 0.473}
{"sequence": "GGGCUCACUCUGUCUCUACTT against Rpp25l", "z-score": -0.378}
{"sequence": "GGUGGUACUUACUCAAAAUTT against Fgg", "z-score": 1.05}
{"sequence": "GCCAUAGGAGUGAUUGGAUTT against E130018O15Rik", "z-score": -1.66}
{"sequence": "GGUGGAGAAGAGUUUCUGCTT against Gpr132", "z-score": 0.375}
{"sequence": "GCACAGACAUCUUUUGCCATT against Man2a2", "z-score": -1}
{"sequence": "GGACUGUCAUCUUCCUCAGTT against Ston2", "z-score": "-2.97 (active)"}
{"sequence": "GGAUUGAAAGCUACUCGUGTT against Maf1", "z-score": 0.533}
{"sequence": "GGCUGUGGUAGAAAAGCUGTT against Hspg2", "z-score": -1.65}
{"sequence": "GCAAUACUAUUCAGUCCAUTT against Gnai3", "z-score": "-2.45 (active)"}
{"sequence": "CCCGAGAUGUAUCAUCUAATT against Krcc1", "z-score": -0.31}
{"sequence": "GUCCUGAAAAUGCUAUUCUTT against Olfr68", "z-score": 0.281}
{"sequence": "CCACAUGAACAAUUUGGGCTT against Rpl9", "z-score": 0.0288}
